In ChEMBL document CHEMBL4303097 (2020):
The full ranking holds about 1,500 compounds; the median of “Inhibition index” is about 0.17, and the highest 2% start at about 1.3. Many of the other results were omitted from the sample, so the highest values are more common in it than they were.

Each compound was assayed on SARS-CoV-2 (assay: Inhibition of cell viability relative to arbidol control (inhibition index > 1 indicates higher activity) measured by fluorescence (OD590nm) in Vero E6 cells infected with SARS-CoV-2 (strain BavPat1) at MOI 0.002 after 72hrs).
Format: functional, Chlorocebus sabaeus, Vero C1008
Compound `CN[C@@H]1[C@@H](O)[C@@H](O[C@@H]2[C@@H](O)[C@H](O[C@H]3O[C@H](CN)CC[C@H]3N)[C@@H](N)C[C@H]2N)OC[C@]1(C)O.CN[C@@H]1[C@@H](O)[C@@H](O[C@@H]2[C@@H](O)[C@H](O[C@H]3O[C@H]([C@@H](C)N)CC[C@H]3N)[C@@H](N)C[C@H]2N)OC[C@]1(C)O.CN[C@@H]1[C@@H](O)[C@@H](O[C@@H]2[C@@H](O)[C@H](O[C@H]3O[C@H]([C@@H](C)NC)CC[C@H]3N)[C@@H](N)C[C@H]2N)OC[C@]1(C)O.O=S(=O)(O)O` has an Inhibition index of 0.01806.
Compound `CC1(C)O[C@@H]2C[C@H]3[C@@H]4CCC5=CC(=O)C=C[C@]5(C)[C@H]4[C@@H](O)C[C@]3(C)[C@]2(C(=O)CO)O1` [DESONIDE] has an Inhibition index of 1.58.
`CC(=O)OCC(=O)[C@@]12OC3(CCCC3)O[C@@H]1C[C@H]1[C@@H]3CCC4=CC(=O)C=C[C@]4(C)[C@@]3(F)[C@@H](O)C[C@@]12C` [AMCINONIDE] was tested, and the Inhibition index was 0.9715.
With `C[C@@H]1C[C@H]2[C@@H]3C[C@H](F)C4=CC(=O)C=C[C@]4(C)[C@@]3(Cl)[C@@H](O)C[C@]2(C)[C@H]1C(=O)COC(=O)C(C)(C)C` [CLOCORTOLONE PIVALATE] the Inhibition index was 0.111.
Work on `CC[C@H](C)[C@H](NC(=O)[C@H](Cc1ccc(O)cc1)NC(=O)[C@@H](NC(=O)[C@H](CCCNC(=N)N)NC(=O)[C@@H](N)CC(=O)O)C(C)C)C(=O)N[C@@H](Cc1c[nH]cn1)C(=O)N1CCC[C@H]1C(=O)N[C@@H](Cc1ccccc1)C(=O)O.O=C(O)C(F)(F)F` yielded an Inhibition index of 0.4608.
With `CCN(CC)CCCC(C)Nc1ccnc2cc(Cl)ccc12.O=P(O)(O)O.O=P(O)(O)O` (stereo not given) [CHLOROQUINE PHOSPHATE] the Inhibition index was 1.351.
`C/C(=C(\CCOC(=O)c1ccccc1)SS/C(CCOC(=O)c1ccccc1)=C(\C)N(C=O)Cc1cnc(C)nc1N)N(C=O)Cc1cnc(C)nc1N` showed an Inhibition index of 1.055.
In the case of `CN(C)CCC=C1c2ccccc2C=Cc2ccccc21.Cl` [CYCLOBENZAPRINE HYDROCHLORIDE], the Inhibition index is reported as 0.6333.
`CCCCc1oc2ccccc2c1C(=O)c1cc(I)c(OCCN(CC)CC)c(I)c1.Cl` [AMIODARONE HYDROCHLORIDE] gave an Inhibition index of -0.1051.
`CCC(=O)OC(OP(=O)(CCCCc1ccccc1)CC(=O)N1C[C@H](C2CCCCC2)C[C@H]1C(=O)O)C(C)C` (stereo not given in full) gave an Inhibition index of 1.038.
In the case of `CCN1CCC[C@H]1CNC(=O)c1c(OC)ccc(Br)c1OC.Cl`, the Inhibition index is reported as 0.3465.
Work on `Nc1cccc2c1C(=O)N(C1CCC(=O)NC1=O)C2=O` (stereo not given) [POMALIDOMIDE] yielded an Inhibition index of -0.01474.
`C[C@]12CC[C@H]3C(=CCc4cc(O)ccc43)[C@@H]1CCC2=O` [EQUILIN] was tested, and the Inhibition index was 1.282.
In the case of `Nc1ncnc2c1ncn2[C@@H]1O[C@H](COP(=O)(O)O)[C@@H](O)[C@H]1O.O`, the Inhibition index is reported as 0.1161.
`CCc1c(C)[nH]c2c1C(=O)C(CN1CCOCC1)CC2.Cl` (stereo not drawn) [MOLINDONE HYDROCHLORIDE] showed an Inhibition index of 0.4807.
`CC(COc1ccccc1)NC(C)C(O)c1ccc(O)cc1.Cl` (stereo not drawn) [ISOXSUPRINE HYDROCHLORIDE] gave an Inhibition index of -0.02068.
In the case of `CN1C[C@H](CNC(=O)OCc2ccccc2)C[C@@H]2c3cccc4c3c(cn4C)C[C@H]21` [METERGOLINE], the Inhibition index is reported as -0.1165.
`C#C[C@]1(O)CC[C@H]2[C@@H]3CCC4=CC(=O)CC[C@]4(C)[C@H]3CC[C@@]21C` [ETHISTERONE] gave an Inhibition index of 0.1353.
With `CC(=O)[N-]S(=O)(=O)c1ccc(N)cc1.O.[Na+]` [SULFACETAMIDE SODIUM] the Inhibition index was 0.002362.
For `Cc1nccn1CC1CCc2c(c3ccccc3n2C)C1=O.Cl` (stereo not given), the Inhibition index was 1.665.
With `CCc1ccc(C(=O)C(C)CN2CCCCC2)cc1.Cl` (stereo not given) the Inhibition index was 1.254.
`CCCCOc1ccc(OCCCN2CCOCC2)cc1.Cl` [PRAMOXINE HYDROCHLORIDE] gave an Inhibition index of 0.1376.
Compound `C#CCN(C)[C@H](C)Cc1ccccc1.Cl` [SELEGILINE HYDROCHLORIDE] has an Inhibition index of 0.2358.
Compound `CS(=O)(=O)O.Cc1ccc2c(c1)c1c3n2CCNC3CCC1` (stereo not given) has an Inhibition index of 0.5995.
`CCOC(=O)NNc1nncc2ccccc12.Cl` [TODRALAZINE HYDROCHLORIDE] gave an Inhibition index of -0.005099.
In the case of `Cl.O.O.O=C1CC[C@@]2(O)[C@H]3Cc4ccc(O)c5c4[C@@]2(CCN3CC2CC2)[C@H]1O5`, the Inhibition index is reported as 0.1496.
`CC(C)(CO)[C@@H](O)C(=O)NCCCC(=O)O.CC(C)(CO)[C@@H](O)C(=O)NCCCC(=O)O.[Ca+2]` gave an Inhibition index of 0.08003.
`Cl.N/C(=N\C(=O)c1nc(Cl)c(N)nc1N)NCc1ccccc1` [BENZAMIL HYDROCHLORIDE] showed an Inhibition index of -0.07365.
Work on `Clc1cc(Cl)c(OCC#CI)cc1Cl` [HALOPROGIN] yielded an Inhibition index of -0.09794.
`CN1CCc2cccc3c2[C@H]1Cc1ccc(O)c(O)c1-3.CN1CCc2cccc3c2[C@H]1Cc1ccc(O)c(O)c1-3.Cl.Cl.O` [APOMORPHINE HYDROCHLORIDE] gave an Inhibition index of 0.4481.
`O=C(O)Cc1ccccc1Oc1ccc(Cl)cc1Cl` [FENCLOFENAC] showed an Inhibition index of 0.3257.
For `N=C(N)NCCN1CCCCCCC1.N=C(N)NCCN1CCCCCCC1.O=S(=O)(O)O` [GUANETHIDINE SULFATE], the Inhibition index was 0.04902.
For `Cl.NCCc1ccc(O)c(O)c1` [DOPAMINE HYDROCHLORIDE], the Inhibition index was 1.056.
`CC(C)(C)NC(=O)[C@H]1CC[C@H]2[C@@H]3CC[C@H]4NC(=O)C=C[C@]4(C)[C@H]3CC[C@]12C` [FINASTERIDE] showed an Inhibition index of 0.2658.
`CC(C)OC(=O)CCC/C=C\C[C@H]1[C@H](CC[C@@H](O)CCc2ccccc2)[C@@H](O)C[C@H]1O` gave an Inhibition index of 0.1555.
`O=C1O[C@H]([C@@H](O)CO)C(O)=C1O` [ASCORBIC ACID] gave an Inhibition index of 0.2513.
`CC(O)C(=O)O.CCOc1ccc2nc3cc(N)ccc3c(N)c2c1` showed an Inhibition index of 0.4974.
In the case of `Cl.NC1CCN(c2nc3c(cc2F)c(=O)c(C(=O)O)cn3-c2ccc(F)cc2F)C1` (stereo not given), the Inhibition index is reported as 0.1095.
Compound `CCCCc1cc2ccccc2c(OCCN(C)C)n1.Cl` [DIMETHISOQUIN HYDROCHLORIDE] has an Inhibition index of -0.1351.
In the case of `CCOc1nc2cccc(C(=O)O)c2n1Cc1ccc(-c2ccccc2-c2nnn[nH]2)cc1`, the Inhibition index is reported as 1.166.
`COCCc1ccc(OCC(O)CNC(C)C)cc1.COCCc1ccc(OCC(O)CNC(C)C)cc1.O=C(O)C(O)C(O)C(=O)O` (stereo not given) [METOPROLOL TARTRATE] gave an Inhibition index of 0.03331.
`C[C@H]1O[C@H](O[C@H]2[C@H](O)[C@@H](O)[C@@H](O[C@H]3[C@H](O)[C@@H](O)C(O)O[C@@H]3CO)O[C@@H]2CO)[C@H](O)[C@@H](O)[C@@H]1N[C@H]1C=C(CO)[C@@H](O)[C@H](O)[C@H]1O` (stereo partly drawn) [ACARBOSE] was tested, and the Inhibition index was 0.004156.
`CC(=O)OCC(=O)[C@@]12N=C(C)O[C@@H]1C[C@H]1[C@@H]3CCC4=CC(=O)C=C[C@]4(C)[C@H]3[C@@H](O)C[C@@]12C` [DEFLAZACORT] gave an Inhibition index of 0.4333.
Work on `C=CC[C@]1(O)CC[C@H]2[C@@H]3CCC4=CC(=O)CCC4=C3C=C[C@@]21C` [ALTRENOGEST] yielded an Inhibition index of 0.8504.
`CCC(=O)O[C@]1(C(=O)CCl)[C@@H](C)C[C@H]2[C@@H]3CCC4=CC(=O)C=C[C@]4(C)[C@@]3(F)[C@@H](O)C[C@@]21C` [CLOBETASOL PROPIONATE] showed an Inhibition index of 0.2335.
Compound `Cc1cc(C(C)(C)C)c(O)c(C)c1CC1=NCCN1.Cl` [OXYMETAZOLINE HYDROCHLORIDE] has an Inhibition index of 0.08485.
`CC(C)NCC(O)COc1cccc2[nH]c3ccccc3c12` (stereo not drawn) [CARAZOLOL] showed an Inhibition index of 0.7194.
For `CN1CCN(C(c2ccccc2)c2ccccc2)CC1.Cl` [CYCLIZINE HYDROCHLORIDE], the Inhibition index was 0.3956.
Work on `CC(C)NCC(O)c1cc(O)cc(O)c1.CC(C)NCC(O)c1cc(O)cc(O)c1.O=S(=O)(O)O` (stereo not given) [METAPROTERENOL SULFATE] yielded an Inhibition index of 0.06285.
With `C=C1/C(=C\C=C2/CCC[C@]3(C)[C@@H]([C@H](C)CCCC(C)C)CC[C@@H]23)C[C@@H](O)C[C@@H]1O` [ALFACALCIDOL] the Inhibition index was -0.1396.
With `CN(C)N=Nc1[nH]cnc1C(N)=O` the Inhibition index was -0.0106.
With `C[C@]12CCC(=O)C(O)=C1CC[C@@H]1[C@@H]2CC[C@]2(C)C(=O)CC[C@@H]12` [FORMESTANE] the Inhibition index was 1.365.
`COCC1=C(C(=O)OC(C)OC(=O)OC(C)C)N2C(=O)[C@@H](NC(=O)/C(=N\OC)c3csc(N)n3)[C@H]2SC1` (stereo not given in full) [CEFPODOXIME PROXETIL] showed an Inhibition index of 0.5603.
Compound `CCN1CCN(C(=O)N[C@@H](C(=O)N[C@@H]2C(=O)N3C(C(=O)O)=C(CSc4nnnn4C)CS[C@H]23)c2ccc(O)cc2)C(=O)C1=O.O.O` [CEFOPERAZONE DIHYDRATE] has an Inhibition index of 0.2339.
`Cc1cc(O)c(C(=O)N[C@@H](C(=O)N[C@@H]2C(=O)N3C(C(=O)O)=C(CSc4nnnn4C)CS[C@H]23)c2ccc(O)cc2)cn1` [CEFPIRAMIDE] gave an Inhibition index of 0.7171.
With `CC(=O)O[C@H]1C[C@@H]2CC[C@@H]3[C@H](CC[C@@]4(C)[C@H]3C[C@H]([N+]3(C)CCCCC3)[C@@H]4OC(C)=O)[C@@]2(C)C[C@@H]1[N+]1(C)CCCCC1.[Br-].[Br-]` [PANCURONIUM BROMIDE] the Inhibition index was 0.06422.
Compound `CC(=O)OCC(=O)[C@@]12OC(C)(C)O[C@@H]1C[C@H]1[C@@H]3C[C@H](F)C4=CC(=O)C=C[C@]4(C)[C@@]3(F)[C@@H](O)C[C@@]12C` [FLUOCINONIDE] has an Inhibition index of 0.2896.
`CCOC(=O)C(C)(N)Cc1cc(I)c(Oc2cc(I)c(O)c(I)c2)c(I)c1.Cl` (stereo not given) showed an Inhibition index of 0.3664.
Work on `CC[C@H](C)C(=O)O[C@H]1C[C@@H](C)C=C2C=C[C@H](C)[C@H](CC[C@@H]3C[C@@H](O)CC(=O)O3)[C@H]21` [LOVASTATIN] yielded an Inhibition index of -0.07572.
`CN(C)CCc1c[nH]c2ccc(Cn3cncn3)cc12.O=C(O)c1ccccc1` [RIZATRIPTAN BENZOATE] was tested, and the Inhibition index was 0.7991.
